Source: PubChem BioAssay AID1159580 (chemical genetic matrix, 2015)
The whole screen tested about 5,500 compounds, of which about 2,000 (36%) were called active. Not shown: some 18% with an inconclusive outcome. Cut-off read from the data, not from the text of the source: active = normalized growth mostly below about 0.91 (no sharp cut-off); inconclusive = no clear call, values can overlap the other calls; inactive = mostly above about 0.92. The list shows a part of the results.

Assay: chemical genetic growth profiling, strain panel (AID 1159580);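 note: tested at 20 µM; growth read once vehicle control cultures reached saturation at 30 °C; 1 = growth at the plate median or of vehicle wells; lower values mean less growth of the strain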
Settings: growth OD

Measured: normalized growth

COc1cc(S(C)=O)ccc1-c1nc2ncccc2[nH]1 (centres undefined)
inactive: S. cerevisiae deletion strains, locus YJR043C, strain POL32, active compounds read low 1 | S. cerevisiae deletion strains, locus YJR075W, strain HOC1, active compounds read low 0.983 | S. cerevisiae deletion strains, locus YKL009W, strain mrt4, active compounds read low 1 | S. cerevisiae deletion strains, locus YKL068W, active compounds read low 0.991 | S. cerevisiae deletion strains, locus YKL085W, strain MDH1 (second series), active compounds read low 1 | S. cerevisiae deletion strains, locus YKL085W, strain MDH1, active compounds read low 1 | S. cerevisiae deletion strains, locus YKL160W, strain elf1, active compounds read low 0.947 | S. cerevisiae deletion strains, locus YKL190W, strain CNB1, active compounds read low 0.991 | S. cerevisiae deletion strains, locus YKR001C, strain vps1, active compounds read low 0.986 | S. cerevisiae deletion strains, locus YKR026C, strain gcn3, active compounds read low 0.98 | S. cerevisiae deletion strains, locus YKR091W, strain srl3, active compounds read low 0.959 | S. cerevisiae deletion strains, locus YLL001W, strain dnm1, active compounds read low 0.919 | S. cerevisiae deletion strains, locus YLL026W, active compounds read low 0.962 | S. cerevisiae deletion strains, locus YLL041C, strain sdh2, active compounds read low 0.97 | S. cerevisiae deletion strains, locus YLR027C, strain aat2, active compounds read low 0.98 | S. cerevisiae deletion strains, locus YLR039C, strain RIC1, active compounds read low 1.03 | S. cerevisiae deletion strains, locus YLR058C, strain SHM2, active compounds read low 0.993 | S. cerevisiae deletion strains, locus YLR102C, strain apc9, active compounds read low 0.999 | S. cerevisiae deletion strains, locus YLR221C, strain rsa3, active compounds read low 1.01 | S. cerevisiae deletion strains, locus YLR258W, strain gsy2, active compounds read low 0.93 | S. cerevisiae deletion strains, locus YLR262C, strain YPT6 (second series), active compounds read low 0.987 | S. cerevisiae deletion strains, locus YLR262C, strain YPT6, active compounds read low 0.994 | S. cerevisiae deletion strains, locus YLR268W, strain sec22, active compounds read low 0.999 | S. cerevisiae deletion strains, locus YLR320W, strain mms22, active compounds read low 0.995 | S. cerevisiae deletion strains, locus YLR330W, strain CHS5, active compounds read low 0.988 | S. cerevisiae deletion strains, locus YLR342W, strain FKS1 (second series), active compounds read low 1 | S. cerevisiae deletion strains, locus YLR342W, strain FKS1, active compounds read low 0.969 | S. cerevisiae deletion strains, locus YLR357W, strain rsc2, active compounds read low 0.915 | S. cerevisiae deletion strains, locus YLR370C, strain arc18, active compounds read low 0.974 | S. cerevisiae deletion strains, locus YLR371W, strain rom2, active compounds read low 0.991 | S. cerevisiae deletion strains, locus YLR384C, strain iki3, active compounds read low 0.961 | S. cerevisiae deletion strains, locus YLR418C, strain cdc73, active compounds read low 1.04 | S. cerevisiae deletion strains, locus YML016C, strain PPZ1, active compounds read low 1 | S. cerevisiae deletion strains, locus YML032C, strain rad52, active compounds read low 0.989 | S. cerevisiae deletion strains, locus YML120C, strain ndi1, active compounds read low 0.971 | S. cerevisiae deletion strains, locus YML124C, strain tub3, active compounds read low 0.993 | S. cerevisiae deletion strains, locus YMR058W, strain fet3, active compounds read low 0.982 | S. cerevisiae deletion strains, locus YMR078C, strain ctf18, active compounds read low 0.989 | S. cerevisiae deletion strains, locus YMR125W, strain sto1, active compounds read low 0.927 | S. cerevisiae deletion strains, locus YMR129W, active compounds read low 0.979 | S. cerevisiae deletion strains, locus YMR205C, strain PFK2, active compounds read low 0.93 | S. cerevisiae deletion strains, locus YMR223W, strain ubp8, active compounds read low 0.998 | S. cerevisiae deletion strains, locus YMR231W, strain pep5, active compounds read low 0.99 | S. cerevisiae deletion strains, locus YMR263W, strain SAP30, active compounds read low 0.975 | S. cerevisiae deletion strains, locus YMR307W, strain GAS1, active compounds read low 1.03 | S. cerevisiae deletion strains, locus YNL067W, strain RPL9B, active compounds read low 1.01 | S. cerevisiae deletion strains, locus YNL071W, strain lat1, active compounds read low 0.97 | S. cerevisiae deletion strains, locus YNL128W, strain TEP1, active compounds read low 0.997 | S. cerevisiae deletion strains, locus YNL153C, strain GIM3, active compounds read low 0.999 | S. cerevisiae deletion strains, locus YNL209W, strain ssb2, active compounds read low 0.98 | S. cerevisiae deletion strains, locus YNL233W, strain BNI4, active compounds read low 0.995 | S. cerevisiae deletion strains, locus YNL248C, strain rpa49, active compounds read low 0.967 | S. cerevisiae deletion strains, locus YNL250W, strain rad50, active compounds read low 0.991 | S. cerevisiae deletion strains, locus YNL271C, strain bni1, active compounds read low 0.997 | S. cerevisiae deletion strains, locus YNL298W, strain CLA4, active compounds read low 0.971 | S. cerevisiae deletion strains, locus YNL307C, strain MCK1, active compounds read low 1 | S. cerevisiae deletion strains, locus YNL322C, strain KRE1 (second series), active compounds read low 0.938 | S. cerevisiae deletion strains, locus YNL322C, strain KRE1, active compounds read low 0.998 | S. cerevisiae deletion strains, locus YNR049C, strain mso1, active compounds read low 0.966 | S. cerevisiae deletion strains, locus YNR052C, strain pop2, active compounds read low 0.976 | S. cerevisiae deletion strains, locus YOL006C, strain TOP1, active compounds read low 1.04 | S. cerevisiae deletion strains, locus YOL012C, strain htz1 1.02 | S. cerevisiae deletion strains, locus YOL147C, strain pex11, active compounds read low 0.982 | S. cerevisiae deletion strains, locus YOR001W, strain rrp6, active compounds read low 1.01 | S. cerevisiae deletion strains, locus YOR061W, strain CKA2, active compounds read low 1.01 | S. cerevisiae deletion strains, locus YOR069W, strain VPS5, active compounds read low 1 | S. cerevisiae deletion strains, locus YOR070C, strain gyp1, active compounds read low 0.993 | S. cerevisiae deletion strains, locus YOR080W, strain dia2, active compounds read low 0.982 | S. cerevisiae deletion strains, locus YOR083W, strain WHI5, active compounds read low 0.936 | S. cerevisiae deletion strains, locus YOR106W, strain vam3, active compounds read low 0.91 | S. cerevisiae deletion strains, locus YOR136W, strain idh2, active compounds read low 0.986 | S. cerevisiae deletion strains, locus YOR144C, strain elg1, active compounds read low 0.99 | S. cerevisiae deletion strains, locus YOR184W, strain ser1, active compounds read low 0.998 | S. cerevisiae deletion strains, locus YOR265W, strain rbl2, active compounds read low 0.967 | S. cerevisiae deletion strains, locus YOR270C, strain vph1, active compounds read low 0.974 | S. cerevisiae deletion strains, locus YOR290C, strain snf2, active compounds read low 0.951 | S. cerevisiae deletion strains, locus YOR316C, strain cot1, active compounds read low 0.991 | S. cerevisiae deletion strains, locus YPL051W, strain arl3, active compounds read low 0.943 | S. cerevisiae deletion strains, locus YPL055C, strain LGE1, active compounds read low 0.925 | S. cerevisiae deletion strains, locus YPL078C, strain atp4, active compounds read low 0.94 | S. cerevisiae deletion strains, locus YPL106C, strain sse1, active compounds read low 0.947 | S. cerevisiae deletion strains, locus YPL240C, strain hsp82, active compounds read low 0.985 | S. cerevisiae deletion strains, locus YPL241C, strain CIN2, active compounds read low 0.992 | S. cerevisiae deletion strains, locus YPR119W, strain clb2, active compounds read low 0.988 | S. cerevisiae deletion strains, locus YPR141C, strain kar3, active compounds read low 0.999 | S. cerevisiae deletion strains, locus YPR163C, strain tif3, active compounds read low 0.982 | S. cerevisiae deletion strains, locus YPR167C, strain met16, active compounds read low 0.999 | S. cerevisiae deletion strains, strain wtn01, active compounds read low 0.975 | S. cerevisiae strains, strain wild type, active compounds read low 1
